# The supplement of paper PMC7530171
# Structures can show the parent of a compound that is named as a salt. ± gives the standard deviation.
# Tested on: THP-1 macrophages infected with Mycobacterium tuberculosis H37Rv
# Assay: intracellular M.tb growth inhibition relative to DMSO (0) and 4 uM bedaquiline (100); higher = stronger inhibition of intracellular bacterial growth
# Conditions: 10 µM; 4 days
# Experimental: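 OICR kinase inhibitor library screened in duplicate at 10 uM against THP-1 macrophages (PMA-differentiated) infected with M. tuberculosis H37Rv-pTEC27 (tdTomato RFP), 4 days at 37 C. Rows with complete host cell loss (placeholder inhibition 0, cell loss 100) were removed.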
row,SMILES,intracellular M.tb growth inhibition
1,CS(=O)(=O)N1CCN(Cc2cc3nc(-c4cccc5[nH]ncc45)nc(N4CCOCC4)c3s2)CC1 [GDC-0941 bismesylate],56 ± 26%
2,CN1CCC(CNc2ccc3ncc(-c4cccc(OC(F)(F)F)c4)n3n2)CC1,89.1 ± 24%
3,NC(=O)c1ccc(N(C(N)=O)c2c(F)cccc2F)nc1-c1ccc(F)cc1F,-1.77 ± 10%
4,C=CCn1c(=O)c2cnc(Nc3ccc(N4CCN(C)CC4)cc3)nc2n1-c1cccc(C(C)(C)O)n1,-188 ± 280%
5,C[C@@H]1CCN(C(=O)CC#N)C[C@@H]1N(C)c1ncnc2[nH]ccc12,-17.5 ± 21%
6,COc1cc(Nc2ncc(F)c(Nc3ccc4c(n3)NC(=O)C(C)(C)O4)n2)cc(OC)c1OC,-164 ± 230%
7,COc1cc(C[C@H]2C(=O)OC[C@@H]2Cc2ccc(OC)c(OC)c2)ccc1O [Arctigenin],46 ± 8.1%
8,O=c1oc2c(O)c(O)cc3c(=O)oc4c(O)c(O)cc1c4c23 [Ellagic acid],-20.9 ± 30%
9,Cc1ccc(-n2nc(C(C)(C)C)cc2NC(=O)Nc2ccc(OCCN3CCOCC3)c3ccccc23)cc1,-1.53 ± 2.2%
10,CN1CCN(CCOc2cc(OC3CCOCC3)c3c(Nc4c(Cl)ccc5c4OCO5)ncnc3c2)CC1,44.4 ± 16%
11,CC(NC(=O)C(C#N)=Cc1ccc(O)c(O)c1)c1ccccc1 (stereo not given) [Tyrphostin B44],-7.66 ± 34%
12,COc1cccc(-c2cc(=O)c3ccccc3o2)c1N,27.4 ± 15%
13,Nc1nc(OCC2CCCCC2)c2[nH]cnc2n1,-15.1 ± 19%
14,COc1cc(F)c(F)c(Nc2ccc(I)cc2F)c1NS(=O)(=O)C1(C[C@H](O)CO)CC1,44.7 ± 27%
15,COC(=O)c1ccc2c(c1)NC(=O)/C2=C(\Nc1ccc(N(C)C(=O)CN2CCN(C)CC2)cc1)c1ccccc1,-144 ± 210%
16,O=C1NC(=O)C(c2ccccc2[N+](=O)[O-])=C1Nc1ccc(O)c(Cl)c1,-38.8 ± 82%
17,O=C1Nc2ccc(I)cc2/C1=C/c1cc(Br)c(O)c(Br)c1,9.15 ± 48%
18,C[S+]([O-])c1ccc(-c2nc(-c3ccc(F)cc3)c(-c3ccncc3)[nH]2)cc1 (stereo not given),14.3 ± 12%
19,CC[C@H](Nc1ncnc2[nH]cnc12)c1nc2cccc(F)c2c(=O)n1-c1ccccc1,-236 ± 290%
20,Cc1cc(Nc2nc(N[C@@H](C)c3ncc(F)cn3)ncc2Cl)[nH]n1,-234 ± 120%

row,SMILES,intracellular M.tb growth inhibition
1,C#Cc1cccc(Nc2ncnc3cc(OCCOC)c(OCCOC)cc23)c1 [Erlotinib HCl],-17.4 ± 52%
2,O=C(Nc1cccc(Nc2ncc(Br)c(NCCc3cnc[nH]3)n2)c1)N1CCCC1,-256 ± 330%
3,Cc1cc(Nc2cc(N3CCN(C)CC3)nc(/C=C/c3ccccc3)n2)n[nH]1,-329 ± 400%
4,NC(=O)Nc1cc(-c2cccc(F)c2)sc1C(=O)N[C@H]1CCCNC1,-218 ± 310%
5,COc1ccc(Cl)cc1NC(=O)Nc1cc(C)nc2ccccc12,59.1 ± 9.6%
6,O=C1NC(=O)/C(=C/c2ccc3c(c2)OC(F)(F)O3)S1,42.5 ± 35%
7,Fc1ccc(Cl)cc1-c1nc(Nc2ccncc2)c2nccnc2n1,36.5 ± 10%
8,CCN1/C(=C/C(C)=O)Sc2ccc(OC)cc21,-98.4 ± 120%
9,Clc1ccc(Nc2nnc(Cc3ccncc3)c3ccccc23)cc1 [Vatalanib dihydrochloride],-2.9 ± 24%
10,O=c1[nH]ccc2c(S(=O)(=O)N3CCCNCC3)cccc12 [HA 1100 hydrochloride],-142 ± 180%
11,CN(C)CCOc1cc(-c2cn[nH]c2)ccc1NC(=O)C1COc2ccccc2O1 (stereo not given),-97.9 ± 79%
12,COc1cc2ncn(-c3cc(OCc4ccccc4C(F)(F)F)c(C(N)=O)s3)c2cc1OC,38.7 ± 14%
13,NC(=O)c1ccc(-c2nc(-c3ccccn3)c(-c3ccc4c(c3)OCO4)[nH]2)cc1,17.9 ± 36%
14,CCCS(=O)(=O)Nc1ccc(F)c(C(=O)c2c[nH]c3ncc(Cl)cc23)c1F,30.7 ± 35%
15,Nc1nc(Nc2ccc(S(N)(=O)=O)cc2)nn1C(=S)Nc1c(F)cccc1F [Cdk1/2 Inhibitor III],-193 ± 240%
16,O=c1[nH]nc(Sc2ncc([N+](=O)[O-])s2)n1-c1ccc2c(c1)OCCO2,-22.3 ± 6%
17,O=C1NC(=O)[C@@H](c2cn3c4c(cccc24)CCC3)[C@@H]1c1c[nH]c2ccccc12,-118 ± 200%
18,CC1(C)CNc2cc(NC(=O)c3cccnc3NCc3ccncc3)ccc21 [Motesanib diphosphate salt],44.9 ± 27%
19,CC(C)(C)c1cc(NC(=O)Nc2ccc(-c3cn4c(n3)sc3cc(OCCN5CCOCC5)ccc34)cc2)no1,85.7 ± 43%
20,Cc1[nH]c(/C=C2\C(=O)Nc3ccccc32)c(C)c1CCC(=O)O,6.44 ± 30%
